“And” between values parts separate entries of the source, which are not always exact repeats. Equal entries are not always repeated. Results filed as inconclusive are left out. Where a call stands in place of a potency, no number is given. Some structures have more than one record in an assay (separate samples or runs), and their calls can disagree. The source made the active and inactive calls. Calls follow the shape of the dose curve; as a rule, active = well fitted curve in the direction sought with a large enough effect in the repeat runs; inconclusive = weak or mixed curves; inactive = no such curve, though single readings can be large; an effect the other way counts as inactive or inconclusive.
Legend:
[1] = biological target: Cytochrome P450 2C19 (Homo sapiens) (UniProt P33261); assay: Cytochrome P450 Family 2 Subfamily C Member 19 (CYP2C19) small molecule antagonists: luciferase reporter qHTS assay (AID 1671197); also: nearly all actives have a fitted effect of over 65% in size
Summary of the method: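 P450-Glo CYP2C19 screening system; proluciferin substrate; DMSO compound stocks; 10 min RT preincubation; NADPH regeneration, 1 h at 37C; luciferin detection reagent, 20 min RT; luminescence as RLU.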

[2] = biological target: Cytochrome P450 2C9 (Homo sapiens) (UniProt P11712); assay: Cytochrome P450 Family 2 Subfamily C Member 9 (CYP2C9) small molecule antagonists: luciferase reporter qHTS assay (AID 1671198); also: nearly all actives have a fitted effect of over 50% in size
Summary of the method: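 P450-Glo proluciferin substrate with CYP2C9 enzyme; 10 min RT preincubation, then NADPH regeneration 1 h at 37C; luciferin detection reagent 20 min RT, luminescence in relative luminescence units.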

[3] = biological target: Cytochrome P450 1A2 (Homo sapiens) (UniProt P05177); assay: Cytochrome P450 Family 1 Subfamily A Member 2 (CYP1A2) small molecule antagonists: luciferase reporter qHTS assay (AID 1671199); also: nearly all actives have a fitted effect of over 50% in size
Summary of the method: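 Steps: enzyme-substrate mix dispensed; test compounds and furafylline control pinned in; 10 min room temperature; NADPH regeneration solution added, 1 h; reaction stopped with luciferin detection reagent; luminescence read after 20 min.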

[4] = biological target: Voltage-gated inwardly rectifying potassium channel KCNH2 (Homo sapiens) (UniProt Q12809); assay: Human Ether-a-go-go-Related Gene (hERG) channel small molecule antagonists: fluorescence cell-based qHTS assay (AID 1671200); also: nearly all actives have a fitted effect of over 50% in size
Summary of the method: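 Channel function was assessed by thallium flux. Cells seeded the previous day and kept at 37 C took up FluxOR II dye over 1 h in the dark at room temperature, then sat another 10 min before stimulation.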

[5] = biological target: Cytochrome P450 3A4 (Homo sapiens) (UniProt P08684); assay: Cytochrome P450 Family 3 Subfamily A Member 4 (CYP3A4) small molecule antagonists: luciferase reporter qHTS assay (AID 1671201); also: nearly all actives have a fitted effect of over 50% in size
Summary of the method: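 Compounds in DMSO were pin-transferred onto CYP3A4 enzyme-substrate mix and held 10 min at room temperature. NADPH regenerating solution started the reaction for 1 h; luciferin detection reagent stopped it, and luminescence was read after 20 min.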
Potency is read from the fitted curve at half-maximal effect.

Sequence of Cytochrome P450 2C19 (Homo sapiens) (P33261 whole entry, looked up): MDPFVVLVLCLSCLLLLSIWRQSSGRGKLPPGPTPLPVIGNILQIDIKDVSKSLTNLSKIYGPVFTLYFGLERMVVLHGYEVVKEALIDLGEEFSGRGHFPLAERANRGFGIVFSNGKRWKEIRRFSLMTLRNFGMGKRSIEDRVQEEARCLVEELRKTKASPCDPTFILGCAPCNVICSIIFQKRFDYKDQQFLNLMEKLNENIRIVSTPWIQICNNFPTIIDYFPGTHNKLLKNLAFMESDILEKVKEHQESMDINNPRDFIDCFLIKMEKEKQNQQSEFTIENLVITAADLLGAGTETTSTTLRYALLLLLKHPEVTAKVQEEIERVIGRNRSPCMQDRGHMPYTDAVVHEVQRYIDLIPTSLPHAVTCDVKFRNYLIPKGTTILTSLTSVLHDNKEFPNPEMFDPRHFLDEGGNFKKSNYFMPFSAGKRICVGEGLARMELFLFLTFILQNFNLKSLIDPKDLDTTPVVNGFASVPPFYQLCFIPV
Sequence of Cytochrome P450 3A4 (Homo sapiens) (P08684 whole entry, looked up): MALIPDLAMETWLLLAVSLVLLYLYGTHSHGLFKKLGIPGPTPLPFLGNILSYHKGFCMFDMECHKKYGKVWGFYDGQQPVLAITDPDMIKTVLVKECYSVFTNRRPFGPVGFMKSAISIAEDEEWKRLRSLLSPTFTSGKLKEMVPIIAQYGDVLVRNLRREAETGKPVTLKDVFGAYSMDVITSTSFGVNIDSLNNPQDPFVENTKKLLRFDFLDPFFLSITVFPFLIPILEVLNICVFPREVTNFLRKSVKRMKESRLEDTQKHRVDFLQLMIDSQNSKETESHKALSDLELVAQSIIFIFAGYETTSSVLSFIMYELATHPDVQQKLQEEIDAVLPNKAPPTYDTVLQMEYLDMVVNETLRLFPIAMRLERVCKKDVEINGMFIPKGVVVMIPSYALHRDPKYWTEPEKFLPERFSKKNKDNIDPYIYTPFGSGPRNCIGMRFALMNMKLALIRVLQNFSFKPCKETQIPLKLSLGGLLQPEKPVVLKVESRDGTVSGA
Sequence of Cytochrome P450 2C9 (Homo sapiens) (P11712 whole entry, looked up): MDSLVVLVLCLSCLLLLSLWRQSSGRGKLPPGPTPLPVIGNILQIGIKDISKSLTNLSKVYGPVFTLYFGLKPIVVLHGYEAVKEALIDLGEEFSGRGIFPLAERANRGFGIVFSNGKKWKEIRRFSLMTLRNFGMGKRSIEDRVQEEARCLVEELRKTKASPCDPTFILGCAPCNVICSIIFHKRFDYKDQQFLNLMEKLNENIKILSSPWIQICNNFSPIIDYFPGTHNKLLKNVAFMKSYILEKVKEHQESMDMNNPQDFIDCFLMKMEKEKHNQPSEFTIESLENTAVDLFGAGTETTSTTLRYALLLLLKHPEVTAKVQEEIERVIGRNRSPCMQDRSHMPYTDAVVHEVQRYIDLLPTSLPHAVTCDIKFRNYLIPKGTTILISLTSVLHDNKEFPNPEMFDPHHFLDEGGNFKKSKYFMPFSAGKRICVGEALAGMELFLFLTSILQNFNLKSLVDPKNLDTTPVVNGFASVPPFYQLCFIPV
Sequence of Cytochrome P450 1A2 (Homo sapiens) (P05177 whole entry, looked up): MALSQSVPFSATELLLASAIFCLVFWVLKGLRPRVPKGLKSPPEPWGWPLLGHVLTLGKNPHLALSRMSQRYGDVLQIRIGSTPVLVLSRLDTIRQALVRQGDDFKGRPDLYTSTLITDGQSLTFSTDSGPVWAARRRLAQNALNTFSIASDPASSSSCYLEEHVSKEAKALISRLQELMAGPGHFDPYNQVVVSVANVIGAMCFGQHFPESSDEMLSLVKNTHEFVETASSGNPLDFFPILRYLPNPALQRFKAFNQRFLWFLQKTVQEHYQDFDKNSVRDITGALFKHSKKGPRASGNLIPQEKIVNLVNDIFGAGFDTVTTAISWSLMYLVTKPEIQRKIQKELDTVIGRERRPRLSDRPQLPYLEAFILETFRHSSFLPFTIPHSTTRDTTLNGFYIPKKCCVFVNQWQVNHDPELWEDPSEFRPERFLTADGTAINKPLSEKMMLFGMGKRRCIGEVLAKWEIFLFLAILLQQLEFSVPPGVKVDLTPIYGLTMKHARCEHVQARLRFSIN
Sequence of Voltage-gated inwardly rectifying potassium channel KCNH2 (Homo sapiens) (Q12809 whole entry, looked up): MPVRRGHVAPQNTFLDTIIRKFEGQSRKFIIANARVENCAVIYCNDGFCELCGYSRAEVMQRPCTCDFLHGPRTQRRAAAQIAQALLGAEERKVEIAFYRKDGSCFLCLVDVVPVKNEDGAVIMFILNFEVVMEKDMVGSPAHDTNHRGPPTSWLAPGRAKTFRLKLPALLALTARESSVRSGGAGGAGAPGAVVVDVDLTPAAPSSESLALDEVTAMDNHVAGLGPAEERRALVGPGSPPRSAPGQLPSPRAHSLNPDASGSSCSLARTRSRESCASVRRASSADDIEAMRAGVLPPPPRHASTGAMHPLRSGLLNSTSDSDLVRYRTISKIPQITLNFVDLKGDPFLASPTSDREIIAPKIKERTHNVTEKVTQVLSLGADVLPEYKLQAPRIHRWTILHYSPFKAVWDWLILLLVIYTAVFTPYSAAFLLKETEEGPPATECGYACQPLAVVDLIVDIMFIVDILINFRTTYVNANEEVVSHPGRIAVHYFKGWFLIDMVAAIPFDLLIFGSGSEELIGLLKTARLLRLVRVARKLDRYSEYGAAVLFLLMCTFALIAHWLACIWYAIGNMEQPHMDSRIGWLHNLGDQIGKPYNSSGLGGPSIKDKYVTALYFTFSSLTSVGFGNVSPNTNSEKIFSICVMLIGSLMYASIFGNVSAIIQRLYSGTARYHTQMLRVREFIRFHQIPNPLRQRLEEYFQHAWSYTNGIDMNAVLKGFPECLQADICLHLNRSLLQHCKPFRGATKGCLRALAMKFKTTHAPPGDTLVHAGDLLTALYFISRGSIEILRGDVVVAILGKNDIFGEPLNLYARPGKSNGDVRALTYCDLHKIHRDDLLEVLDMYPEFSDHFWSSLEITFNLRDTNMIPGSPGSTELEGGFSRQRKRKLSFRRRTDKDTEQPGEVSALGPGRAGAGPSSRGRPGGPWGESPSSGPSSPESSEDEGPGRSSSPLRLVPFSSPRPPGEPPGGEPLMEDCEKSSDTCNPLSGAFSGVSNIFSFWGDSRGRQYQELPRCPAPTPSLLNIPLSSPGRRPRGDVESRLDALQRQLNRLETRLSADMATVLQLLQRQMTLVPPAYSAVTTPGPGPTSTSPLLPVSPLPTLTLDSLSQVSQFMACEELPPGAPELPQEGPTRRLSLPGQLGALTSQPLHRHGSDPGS

| SMILES | Potency [1] | Potency [2] | Potency [3] | Potency [4] | Potency [5] |
| --- | --- | --- | --- | --- | --- |
| CC(=O)OC/C=C(\C)CCC=C(C)C | inactive and 39.9 µM (active) | inactive and 39.9 µM (active) | inactive | inactive | inactive and 31.7 µM (active) |
| CCCCCCCC(=O)O | 38.5 µM (active) and inactive | inactive | inactive | inactive | inactive |
| Cc1ccc(Cl)cc1 | inactive | 63.3 µM (active) | inactive | inactive |  |
| COc1c(Cl)ccc(Cl)c1C(=O)O | inactive | 39.9 µM (active) | inactive | inactive |  |
| CC/C(C)=N/O | inactive | inactive | inactive | inactive |  |
| CS(=O)(=O)c1ccc(Cl)cc1 | inactive | inactive | inactive | inactive |  |
| Cc1ccc(C)c(S(=O)(=O)O)c1 | inactive | inactive | inactive | inactive |  |
| CC(O)CNCC(C)O (stereo not drawn) | 20.1 µM (active) and 71 µM (active) | 35.8 µM (active) and inactive | inactive | inactive | 31.9 µM (active) and inactive |
| OB(O)O | inactive | inactive | inactive | inactive | inactive |
| C1CCCNCC1 | inactive | inactive | inactive | inactive |  |
| Cc1cc(C)c(O)c(C)c1 | 71 µM (active) | 35.6 µM (active) and 79.6 µM (active) | 35.6 µM (active) and 28.3 µM (active) | inactive | inactive |
| Cc1nnc(NS(=O)(=O)c2ccc(N)cc2)s1 | 39.8 µM (active) | 35.5 µM (active) | inactive | inactive |  |
| CN1Cc2c(N)cccc2C(c2ccccc2)C1 (stereo not drawn) | inactive | inactive | inactive | inactive |  |
| O=Cc1ccc(CO)o1 | inactive | inactive | inactive | inactive | inactive |
| CC(=O)Nc1ccc(CC(=O)O)cc1 | inactive | inactive | inactive | inactive |  |
| O=C(O)C1=NN(c2ccc(S(=O)(=O)O)cc2)C(=O)C1 | 35.6 µM (active) | inactive | 35.6 µM (active) and inactive | inactive |  |
| C[Si](C)(C)N[Si](C)(C)C | inactive | inactive | inactive | inactive |  |

| SMILES | Potency [1] | Potency [2] | Potency [3] | Potency [4] | Potency [5] |
| --- | --- | --- | --- | --- | --- |
| CC(=O)C(C)C | inactive | inactive | inactive | inactive |  |
| Cc1ccccc1C=O | inactive | inactive | inactive | inactive | inactive |
| C[n+]1ccn(CCO)c1 | inactive | inactive | inactive | inactive |  |
| COc1ccc(N)c(OC)c1 | 15.3 µM (active) and 35.6 µM (active) | 15.3 µM (active) and 35.6 µM (active) | 39.9 µM (active) | inactive | 3.84 µM (active) and 11.3 µM (active) |
| CCc1cccc(CC)c1N | inactive and 79.6 µM (active) | 71 µM (active) | 22.6 µM (active) and 5.64 µM (active) | inactive |  |
| O=C(NCC1CCCCN1)c1cc(OCC(F)(F)F)ccc1OCC(F)(F)F (stereo not drawn) | inactive | inactive | inactive | 15.2 µM (active) and 9.52 µM (active) |  |
| COc1c2ccoc2cc2oc(=O)ccc12 | 5.77 µM (active) and 8.94 µM (active) | 2.89 µM (active) and 2.52 µM (active) | 364 nM (active) and 283 nM (active) | inactive |  |
| NC(=O)NC(N)=O | inactive | inactive | inactive | inactive | inactive |
| CC1(C)C(=O)N(Cl)C(=O)N1Cl | 71.1 µM (active) | inactive | inactive | inactive | inactive |
| Cc1cc(C)cc(O)c1 | 40 µM (active) and 73.1 µM (active) | inactive | 35.7 µM (active) and 41.1 µM (active) | inactive |  |
| CN1CCCC1=O | inactive | inactive | inactive | inactive | inactive |
| O=C1CCCCCCCCCCC1 | inactive | inactive | inactive | inactive | inactive |
| CN=C(NC#N)NCCSCc1nc[nH]c1C | 22.2 µM (active) and 34.7 µM (active) | 19.8 µM (active) and 15.5 µM (active) | inactive | inactive |  |
| CCOC(=O)CC(=O)OCC | inactive | inactive | inactive | inactive |  |
| Nc1cccc(C(F)(F)F)c1 | inactive | inactive | inactive | inactive |  |
| CC/C=C(\C(=O)N[C@@H]1C(=O)N2C(C(=O)OCOC(=O)C(C)(C)C)=C(COC(N)=O)CS[C@H]12)c1csc(N)n1 | 19.5 µM (active) | 12.3 µM (active) and 7.76 µM (active) | 27.5 µM (active) and inactive | inactive |  |
| CCCOCC(C)O (stereo not drawn) | inactive | inactive | inactive | inactive |  |

From PubChem BioAssay (Tox21)
